Only some compounds are listed: those with a hit (about 11% of all), similar ones and a draw of the others.
BAZ2B block – blocks human BAZ2B. Q9UIF8. 4.4% of 360,000 active. AlphaScreen BAZ2B-H3K14Ac peptide displacement. Potency, µM (series often up to 114 µM), inactives show at the top dose activity change, negative = inhibition, actives largely listed as inhibitors; also: % is scaled to controls: 0 for no effect and ±100 for the full control effect; nearly all actives have a fitted effect of over 60% in size
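BAZ2B (50 nM) with biotin-H3(5-23)K14Ac peptide (50 nM) in PBS pH 7.4, 0.01% Tween-20, preformed 30 min, then compound 30 min at room temperature; top concentration 110uM. AlphaScreen streptavidin donor/nickel chelate acceptor beads (10 ug/mL final), 20 min dark, signal read.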
HP1b binding inh – blocks HP1-beta chromodomain binding to methylated histone tails; Potency, µM (titrated, usually from 114 µM), inactives show top-dose activity change, negative = inhibition, most hits filed as inhibitors; 0.56% of 390,000 active; AlphaScreen HP1-beta / biotin-H3K9me3 peptide binding; P83916; AID 540317; also: nearly all actives have a fitted effect of over 70% in size
Target sequence (P83916 whole entry, looked up): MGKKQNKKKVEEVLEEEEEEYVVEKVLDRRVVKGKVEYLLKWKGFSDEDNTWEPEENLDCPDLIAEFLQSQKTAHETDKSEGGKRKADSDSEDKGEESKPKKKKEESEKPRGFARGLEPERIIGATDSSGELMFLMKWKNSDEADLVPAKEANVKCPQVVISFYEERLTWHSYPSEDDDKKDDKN
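Compound inhibition of the preformed complex between 50 nM HP1-beta and 50 nM biotinylated H3K9me3 peptide was read by AlphaScreen. Buffer was PBS pH 7.4 with 0.01% Tween-20. Incubations ran 30 min at room temperature, with 10 ug/mL donor/acceptor beads.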
G9a inh – inhibitors of human histone lysine methyltransferase G9a; Q96KQ7; Potency, µM (top dose mostly 102 µM), for inactives: at the top dose activity, negative = inhibition, hits mostly inhibitors; G9a H3K9 monomethylation, AlphaScreen, 2 h; 8.8% of 350,000 active; also: % is scaled to controls: 0 for no effect and ±100 for the full control effect; nearly all actives have a fitted effect of over 75% in size
Target sequence (Q96KQ7 913-1193 limits assumed): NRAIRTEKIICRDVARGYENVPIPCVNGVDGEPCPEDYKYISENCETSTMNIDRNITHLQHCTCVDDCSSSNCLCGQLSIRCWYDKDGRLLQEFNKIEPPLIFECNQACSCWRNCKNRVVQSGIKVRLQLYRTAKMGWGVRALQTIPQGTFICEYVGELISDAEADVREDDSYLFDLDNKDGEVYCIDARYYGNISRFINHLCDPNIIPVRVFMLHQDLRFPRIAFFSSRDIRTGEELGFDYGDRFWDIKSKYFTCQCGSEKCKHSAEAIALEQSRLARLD
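Compounds were preincubated with 20 nM G9a for 15 min, after which biotinylated H3K9 peptide (500 nM) and SAM (20 uM) started a 2 h room-temperature reaction. Monomethylated product was quantified by antibody-based AlphaScreen chemiluminescence.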
JMJD2A Tudor – JMJD2A Tudor domain (human) inhibition. AID 504339. Potency, µM (doses to about 114 µM), for inactives: top-dose activity change, negative = inhibition, hits mostly inhibitors. 4.4% of 390,000 active. AlphaScreen JMJD2A-Tudor / H3K4me3 peptide binding; also: % is scaled to controls: 0 for no effect and ±100 for the full control effect; nearly all actives have a fitted effect of over 50% in size
L3MBTL1 inh – L3MBTL1 (human) inhibition; Q9Y468; AlphaScreen L3MBTL1–H3K9me1 peptide binding; Potency, µM (titrated, usually from 57.1 µM), inactives show top-dose activity, negative = inhibition, actives largely listed as inhibitors; 0.66% of 230,000 active; AID 485360; also: % is scaled to controls: 0 for no effect and ±100 for the full control effect; nearly all actives have a fitted effect of over 60% in size
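First, the protein-peptide complex forms for 30 min at room temperature (L3MBTL1 50 nM, biotinylated H3K9me1 peptide 75 nM). Next, compounds are pin-transferred and incubated 30 min. Finally, AlphaScreen beads are added and read after 30 min.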
An asterisk follows results filed as active; [ ] = another dose, or the depositor's remark. Calls follow the shape of the dose curve; as a rule, active = well fitted inhibition curve with a large enough effect; inconclusive = small, poorly fitted or top-dose-only effect; inactive = no such curve, though single readings can be large or run the other way. Potency is read from the fitted curve at half-maximal effect.

For Cc1ccc(OCC(=O)N/N=C2\CC(=O)CC(C)(C)C2)c(Br)c1 the results were BAZ2B block -19%, HP1b binding inh 34%, G9a inh -5% and JMJD2A Tudor -19%.
Cc1ccc(/C=C/C(=O)NCC2COc3ccccc3O2)o1 (stereo unspecified) was read as BAZ2B block inconclusive, HP1b binding inh inconclusive, G9a inh inconclusive, JMJD2A Tudor 56µM* and L3MBTL1 inh -3%.
Screening O=[N+]([O-])c1cc(CN2CCCCCC2)ccc1O returned BAZ2B block -23%, HP1b binding inh 46%, G9a inh 14%, JMJD2A Tudor -12% and L3MBTL1 inh 0%.
For CCOC(=O)c1c(C)n(-c2ccccc2)c2ccc(OC(=O)c3cccc(OC)c3OC)cc12 the results were BAZ2B block inconclusive, HP1b binding inh 11%, G9a inh -15%[59 µM] and JMJD2A Tudor -34%.
For CC1=C(C(=O)Nc2cc(Cl)ccc2C)C2(CCCCC2)OC1=O the results were BAZ2B block -2%, HP1b binding inh 36%, G9a inh 11%[59 µM] and JMJD2A Tudor -7%.
`COc1ccc(C2Nc3ccccc3C(=O)N2Cc2ccccc2)cc1COc1cccc(C)c1` (stereo unspecified) gave JMJD2A Tudor -12%.
For c1ccc(-c2nnc(SCc3nc4ccccc4[nH]3)n2Cc2ccco2)nc1 the results were BAZ2B block inconclusive, HP1b binding inh 14%, G9a inh 50µM*, JMJD2A Tudor inconclusive and L3MBTL1 inh -4%.
O=C(COc1ccccc1)NC(Cc1c[nH]c2ccccc12)C(=O)O (stereo unspecified) was read as BAZ2B block -39%, HP1b binding inh 22%, G9a inh 35µM*, JMJD2A Tudor -20% and L3MBTL1 inh -4%.
`Cc1ccc(NC(=O)C2CCN(S(=O)(=O)c3ccc4c(c3)CCCN4C(=O)C3CCC3)CC2)cc1` gave BAZ2B block -1%, HP1b binding inh 15%[57 µM], G9a inh 13%[59 µM] and JMJD2A Tudor -15%.
COc1cccc(NC2=CC(c3ccc(C(C)C)cc3)N(c3cccc(OC)c3)C2=O)c1 (stereo unspecified) was read as BAZ2B block inconclusive, HP1b binding inh -13%, G9a inh inconclusive and JMJD2A Tudor -34%.
Cc1cc(Br)ccc1NC(=O)C1C2CCC(O2)C1C(=O)O (stereo unspecified) was read as BAZ2B block -1%, HP1b binding inh 64%, G9a inh 32µM*, JMJD2A Tudor -5% and L3MBTL1 inh 4%.
`O=C(CSc1n[nH]c(-c2ccccc2Cl)n1)N1CCN(c2ccccc2)CC1` gave BAZ2B block -2%, HP1b binding inh 21%[57 µM], G9a inh -22%[59 µM] and JMJD2A Tudor -20%.
For Cc1cc(=O)[nH]c2nnc(SCc3ccc(Cl)cc3Cl)n12 the results were BAZ2B block -13%, HP1b binding inh 19%, G9a inh 7%[59 µM] and JMJD2A Tudor -17%.
Nc1c(Cl)ncnc1N/N=C/c1cccc(O)c1 was read as BAZ2B block -24%, HP1b binding inh 21%, G9a inh 31%[12.7 µM] and JMJD2A Tudor -21%.
Screening COc1ccc(O)c(-c2nc3ccccc3c(=O)n2Cc2ccccc2)c1 returned JMJD2A Tudor 79µM*.
`CCOc1ccc(CN2CCC(Cc3ccccc3)CC2)cc1` gave BAZ2B block inconclusive, HP1b binding inh inconclusive, G9a inh 45µM*, JMJD2A Tudor 25µM* and L3MBTL1 inh 0%.
CCCCn1c(N)c(N(CCOC)C(=O)c2ccc(-c3ccc(C(C)=O)cc3)o2)c(=O)[nH]c1=O was read as BAZ2B block 71µM*, HP1b binding inh 17%, G9a inh 13µM*, JMJD2A Tudor inconclusive and L3MBTL1 inh 0%.
For COc1cccc(-c2nc(CC(=O)O)cs2)c1OC the results were BAZ2B block -8%, HP1b binding inh 32%, G9a inh -8%[12.7 µM] and JMJD2A Tudor 5%[57.1 µM].
For CC1=CC(C)(C)Nc2ccc(OC(=O)C(Cc3ccccc3)N3C(=O)c4ccccc4C3=O)cc21 (stereo unspecified) the results were BAZ2B block inconclusive, HP1b binding inh inconclusive, G9a inh inconclusive, JMJD2A Tudor inconclusive and L3MBTL1 inh -20%.
